Records with an inconclusive call do not appear. Entries that show only a call come without a potency. Unmarked numbers belong to inactive results. Calls of active or inactive are those of the source. Calls follow the shape of the dose curve; as a rule, active = well fitted inhibition curve with a large enough effect; inconclusive = small, poorly fitted or top-dose-only effect; inactive = flat fitted curve, though single readings scatter. Where a SMILES comes first, the peptide text is derived from it. Bridges are numbered along the chain shown (N, C = ends). [ ]: non-standard residue; d: D form. The star is where a group is joined. X1 = CCC(C)C(N)C1=NC(C(=O)*)CS1; dOrn = NCCC[C@@H](N)C(=O)O
molecular target: Calcium and integrin-binding protein 1 (Homo sapiens) (UniProt Q99828); test: Primary qHTS for Identification of Calcium Integrin Binding Protein 1 (CIB1) Competitor (AID 1508620); conditions: CIB1-GST / FITC-alphaIIb peptide fluorescence polarization; series mostly up to 57.7 µM; also: top concentration of the series differs between compounds
In short: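 Fluorescence polarization competition: GST-tagged CIB1 (1 uM final) preincubated with compound 15 min at room temperature, then FITC-labelled alphaIIb peptide (100 nM final) added. After 15 min at room temperature, polarization read at Ex 480/Em 540.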

Calcium and integrin-binding protein 1 (Homo sapiens), sequence (Q99828 whole entry, looked up): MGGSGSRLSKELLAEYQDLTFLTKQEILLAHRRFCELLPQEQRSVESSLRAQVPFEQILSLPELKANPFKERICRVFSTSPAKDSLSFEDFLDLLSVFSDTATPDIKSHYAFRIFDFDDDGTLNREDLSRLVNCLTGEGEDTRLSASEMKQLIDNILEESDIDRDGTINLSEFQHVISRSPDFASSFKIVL

Compound | activity change, negative = inhibition | Potency
C[C@@H]1O[C@@H](O[C@H]2[C@H](O[C@H]3CC[C@@]4(C)C(CC[C@]5(C)C4CC=C4C6CC(C)(C)CC[C@]6(C(=O)O[C@@H]6O[C@H](CO[C@@H]7O[C@H](CO)[C@@H](O[C@@H]8O[C@@H](C)[C@H](O)[C@@H](O)[C@H]8O)[C@H](O)[C@H]7O)[C@@H](O)[C@H](O)[C@H]6O)CC[C@]45C)[C@]3(C)CO)OC[C@H](O)[C@@H]2O)[C@H](O)[C@H](O)[C@H]1O (stereo not given in full) | 2.74% [at 12.4 µM] | –
O=C(O)CCc1cc2ccoc2cc1O[C@@H]1O[C@H](CO[C@@H]2OC[C@](O)(CO)[C@H]2O)[C@@H](O)[C@H](O)[C@H]1O | – | inactive
CC(C)CC(=O)OC[C@H]1O[C@@](COC(=O)CC(C)C)(O[C@H]2O[C@H](CO)[C@@H](O)[C@H](O)[C@H]2OC(=O)CC(C)C)[C@@H](OC(=O)CC(C)C)[C@@H]1O | – | inactive
C/C=C/C=C/C=C/C(=O)O[C@@H]1C=C(CO)C(O)(C(=O)O)[C@@]2(C)CCCC(C)(C)[C@H]12 (stereo not given in full) | – | inactive
OCC1=CC[C@@H]2C=CO[C@@H](O[C@@H]3O[C@H](CO)[C@@H](O)[C@H](O)[C@H]3O)[C@H]12 | – | inactive
CCC(C)C(N)C1=NC(C(=O)N[C@@H](CC(C)C)C(=O)N[C@H](CCC(=O)O)C(=O)N[C@H](C(=O)N[C@H]2CCCCNC(=O)[C@H](CC(N)=O)NC(=O)[C@@H](CC(=O)O)NC(=O)[C@H](Cc3cnc[nH]3)NC(=O)[C@@H](Cc3ccccc3)NC(=O)[C@H]([C@@H](C)CC)NC(=O)[C@@H](CCCN)NC2=O)[C@@H](C)CC)CS1 (stereo not given in full) (X1-L[dE]IK[dOrn]I[dF]H[dD]N; lactam 4-C) | – | inactive
CCc1nc(C(N)=O)c(Nc2ccc(N3CCC(N4CCN(C)CC4)CC3)c(OC)c2)nc1NC1CCOCC1 | – | inactive
Cn1ccnc1CCOC(c1cc2nccc(C(=O)O)c2[nH]1)c1ccccc1Cl (stereo not given) | – | inactive
C[C@@H]1C[C@H]2[C@@H]3CCC4=CC(=O)C=C[C@]4(C)[C@@]3(F)[C@@H](O)C[C@]2(C)[C@@]1(O)C(=O)COP(=O)(O)O | – | inactive
O=C(O)[C@H]1CCCC[C@H]1C(=O)N1CCc2ccccc2[C@H]1CN1C(=O)c2ccccc2C1=O | – | inactive
O=C(O)c1n[nH]c2c1C[C@H]1C[C@@H]21 | – | inactive
O=C(O)C[C@@H](NC(=O)c1cc(-c2ccc(-c3ccncc3)cc2)cs1)c1ccccc1 | – | inactive
Nc1nc(CC(=O)Nc2ccc(CCNCC(O)c3ccccc3)cc2)cs1 (stereo not given) | – | inactive
COC1C2=C(COC2=O)C2(C)CCCC(C)(CO)C2C1OC(=O)c1ccccc1 (stereo not given) | – | inactive
C[C@@H]1O[C@@H](O[C@@H]2[C@@H](O)[C@H](O[C@@H]3[C@@H](O)[C@@H](O)[C@H](O[C@H]4[C@H](OC(=O)[C@]56CCC(C)(C)C[C@H]5C5=CCC7[C@@]8(C)C[C@H](O)[C@H](O[C@@H]9O[C@@H](C)[C@H](O)[C@@H](O)[C@H]9O)[C@@](C)(CO)C8CC[C@@]7(C)[C@]5(C)C[C@H]6O)O[C@H](C)[C@H](O)[C@@H]4O)O[C@H]3C)OC[C@H]2O)[C@H](O)[C@H](O)[C@H]1O (stereo not given in full) | 1.34% [at 12.4 µM] | –
C[C@]1(O)CC[C@@H]2C(C(=O)O)=CO[C@@H](O[C@@H]3O[C@H](COC(=O)c4ccc(O)cc4)[C@@H](O)[C@H](O)[C@H]3O)[C@@H]21 | – | inactive
COC(=O)C1=CO[C@@H](O[C@@H]2O[C@H](CO)[C@@H](O)[C@H](O)[C@H]2O)[C@@H]2[C@@](C)(O)[C@@H](O)C[C@]12O | – | inactive
CC1CC(O)CC(C)(C)C1(O)CCO (stereo not given) | – | inactive
C[C@@H]1O[C@@H](O[C@H]2[C@H](O[C@H]3[C@H](O[C@H]4CC[C@@]5(CO)C(CC[C@]6(C)C5CC=C5C7CC(C)(C)C[C@@H](O)[C@]7(C)CC[C@]56C)C4(C)C)O[C@H](C(=O)O)[C@@H](O)[C@@H]3O)OC[C@@H](O)[C@@H]2O)[C@H](O)[C@H](O)[C@H]1O (stereo not given in full) | – | inactive
C[C@@H]1CCC2C(C)(C)[C@H](O)CC[C@]2(C)[C@@]12Cc1c(O)cc3c(c1O2)CN(CCO)C3=O (stereo not given in full) | – | inactive

Compound | activity change, negative = inhibition | Potency
CC1(C)CCCC2(C)C(CO)C3CCC2C31 (stereo not given) | – | inactive
O=C(NN1CCCCC1)c1nn(-c2ccc(Cl)cc2Cl)c(-c2ccc(C#Cc3ccc(C(F)(F)F)cc3)s2)c1CNS(=O)(=O)N1CCCC1 | – | inactive
C[C@]1(OC(=O)/C=C/c2ccccc2)C[C@H](O)[C@]2(O)C=CO[C@@H](O[C@@H]3O[C@H](CO)[C@@H](O)[C@H](O)[C@H]3O)C12 (stereo not given in full) | – | inactive
C=CC1(C)CC2=CCC3C(C)(C(=O)O)CCCC3(C)C2CC1OC(C)=O (stereo not given) | – | inactive
CC1CCC2(NC1)OC1C(=O)C3C4CCC5CC(O[C@@H]6O[C@H](CO)[C@@H](O)[C@H](O)[C@H]6O[C@@H]6O[C@@H](C)[C@H](O)[C@@H](O)[C@H]6O)CCC5(C)C4CCC3(C)C1C2C (stereo not given in full) | – | inactive
CC(C)(O)c1ccc2c(c1)C(O)CC1C(C)(C(=O)O)CCCC21C (stereo not given) | – | inactive
Cc1c(N2C(=O)c3ccc(C(=O)O)cc3C2=O)c(=O)n(-c2ccccc2)n1C | – | inactive
O=C1C[C@@H](c2ccc(O)cc2)Oc2cc(O)ccc21 | – | inactive
CC(=O)O[C@@H]1[C@@H](OC(=O)/C=C/c2ccccc2)[C@H](C)O[C@@H](O[C@H]2[C@@H]3C=CO[C@@H](O[C@@H]4O[C@H](CO)[C@@H](O)[C@H](O)[C@H]4O)[C@@H]3[C@@]3(CO)O[C@@H]23)[C@@H]1OC(C)=O | – | inactive
OC[C@H]1O[C@@H](Oc2cc(O)cc(-c3cc4ccc(O)cc4o3)c2)[C@H](O)[C@@H](O)[C@@H]1O | – | inactive
CCC(C)/C=C(C)/C=C/C1=CC2=C(Cl)C(=O)C(C)(OC(C)=O)C(=O)C2=CN1CCCC(=O)O (stereo not given) | – | inactive
COc1cc(/C=C/c2cc(O)cc(O[C@@H]3O[C@H](CO)[C@@H](O)[C@H](O)[C@H]3O)c2)ccc1O | – | inactive
C=C1CC2C3(C)C(O)CC(=O)C(C)(C)C3C(OC(C)=O)C(OC(C)=O)C2(C)C2C(=O)OC(C)(C(=O)OC)C(=O)C12C (stereo not given) | – | inactive
C#Cc1cnc2[nH]c(=O)n(C(CC)CC)c2n1 | – | inactive
C=CC1C(O[C@@H]2O[C@H](CO)[C@@H](O)[C@H](O)[C@H]2O)OC=C(C(=O)OC)C1Cc1nccc2c1[nH]c1ccccc12 (stereo not given in full) | – | inactive
COC(=O)C12C(=O)C(C)=C(O)C1(C)C(C)=CC1C34CCC(OC3=O)C(C)(C)C4CCC12C (stereo not given) | – | inactive
O=C(/C=C/c1ccc(O)cc1)OC[C@H]1O[C@@H](OC(=O)/C=C/c2ccccc2)[C@H](O)[C@@H](O)[C@@H]1O | – | inactive
COc1cc(/C=C/C(=O)OC[C@H]2O[C@H](O[C@]3(CO)O[C@H](CO)[C@@H](O)[C@@H]3O)[C@H](O)[C@@H](O)[C@@H]2O)cc(OC)c1O | – | inactive
C[C@H]1C[C@H]2[C@@H]3CCC4=CC(=O)C=C[C@]4(C)[C@@]3(F)[C@@H](O)C[C@]2(C)[C@@]1(O)C(=O)COP(=O)(O)O | – | inactive
C[C@@H]1O[C@@H](O[C@H]2[C@H](O[C@H]3CO[C@@H](O[C@H]4CC[C@@]5(C)C(CC[C@]6(C)C5CC[C@]57OC[C@@]8(CC[C@](C)(CO)CC85)[C@H](O)C[C@]76C)C4(C)C)[C@H](O[C@@H]4O[C@H](CO)[C@@H](O)[C@H](O)[C@H]4O)[C@H]3O)O[C@H](CO)[C@@H](O)[C@@H]2O)[C@H](O)[C@H](O)[C@H]1O (stereo not given in full) | – | inactive

From PubChem BioAssay (NCATS)
